Screening results deposited in PubChem by Johns Hopkins Ion Channel Center.
This is a sample that favours compounds with a hit; in the whole collection about 1.6% have one here.
KCNQ2 enhance: enhances the rat KCNQ2 potassium channel. O88943. CHO-K1 KCNQ2, FluxOR thallium flux fluorescence; stronger effect = higher value. B-score at 10 µM. 0.54% of 310,000 active;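 active = fluorescence ratio B-score at least 3 SD of library B-scores, with initial fluorescence B-score within 3 of them, cut at about 5.3 in these data; same plate scores as AID 2156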;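 note: B-score of peak minus minimum over baseline fluorescence ratio after K+ and Tl+ stimulus; positive B-score means potentiation of KCNQ2 with more thallium influx and brighter signal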
Target sequence (O88943 whole entry, looked up): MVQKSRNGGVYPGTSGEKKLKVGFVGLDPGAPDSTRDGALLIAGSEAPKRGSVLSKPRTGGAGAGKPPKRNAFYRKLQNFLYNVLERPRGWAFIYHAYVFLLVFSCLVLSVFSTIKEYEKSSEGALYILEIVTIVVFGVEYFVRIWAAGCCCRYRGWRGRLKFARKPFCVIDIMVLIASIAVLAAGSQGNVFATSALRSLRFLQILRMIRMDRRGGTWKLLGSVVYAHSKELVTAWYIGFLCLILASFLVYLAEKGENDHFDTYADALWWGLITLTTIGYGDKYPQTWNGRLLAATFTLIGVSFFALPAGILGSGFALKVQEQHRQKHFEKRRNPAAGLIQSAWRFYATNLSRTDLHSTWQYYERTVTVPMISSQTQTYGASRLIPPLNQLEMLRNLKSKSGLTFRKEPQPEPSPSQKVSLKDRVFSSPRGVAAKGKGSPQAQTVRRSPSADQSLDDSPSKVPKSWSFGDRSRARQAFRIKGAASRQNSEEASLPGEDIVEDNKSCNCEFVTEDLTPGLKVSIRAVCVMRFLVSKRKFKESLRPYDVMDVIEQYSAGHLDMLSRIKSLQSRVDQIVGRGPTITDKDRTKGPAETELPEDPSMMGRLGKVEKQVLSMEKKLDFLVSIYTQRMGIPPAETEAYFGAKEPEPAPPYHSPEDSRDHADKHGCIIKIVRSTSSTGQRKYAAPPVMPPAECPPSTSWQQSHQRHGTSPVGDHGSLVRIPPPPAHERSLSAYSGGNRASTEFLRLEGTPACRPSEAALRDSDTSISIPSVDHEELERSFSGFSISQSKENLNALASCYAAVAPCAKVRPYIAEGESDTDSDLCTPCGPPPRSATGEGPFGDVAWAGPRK
KCNQ2 inh: inhibitors of rat KCNQ2 potassium channel; B-score at 10 µM; CHO-K1 KCNQ2, FluxOR thallium flux, 20 min; stronger effect = lower value; O88943; AID 2156; 1.1% of 310,000 active;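 active = fluorescence ratio B-score at most minus 3 library SDs, with starting brightness B-score within 2 library SDs, cut at about -5.5 in these data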
KCNQ2 inh conf: rat KCNQ2 channel inhibition, confirmatory screen; shares compounds with KCNQ2 inh; KCNQ2-expressing cells, thallium flux; stronger effect = lower value; activity change, negative = inhibition, % at 10 µM; 57% of 1,000 active; AID 493025
KCNQ1 spec: human KCNQ1 activity in KCNQ2 inhibitor specificity screen; activity change, negative = inhibition, % at 10 µM; AID 493026; KCNQ1-expressing cells, FluxOR thallium flux fluorescence; stronger effect = lower value; 15% of 1,000 active; shares compounds with KCNQ2 inh;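 active = activity change at least 3 SD of negative controls below their mean in both duplicate wells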;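 note: CHO cells stably transfected with KCNQ1 and depolarized by potassium stimulus; peak minus minimum fluorescence over baseline after thallium addition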
CHO Tl ctr: activity in parental CHO cells lacking KCNQ2 | shares compounds with KCNQ2 inh | thallium flux counter-screen; stronger effect = lower value | activity change, % at 10 µM | 14% of 1,000 active | AID 493029
KCNQ2 patch conf: blocks rat KCNQ2 current in automated patch clamp. calls only at 10 µM. 49% of 550 active. shares compounds with KCNQ2 inh. KCNQ2-expressing cells
Each line names hits and unclear results; the compound was inactive in the other large screens (follow-up assays come after a bar, where shown). Unless noted, the rule behind the calls is not given here.

S=C(Nc1ccccc1)Nc1ccc(OCc2ccc(Cl)cc2Cl)cc1	none (no result: KCNQ2 enhance)
CC(C)(C)n1nnnc1C(c1cccs1)N(Cc1ccc(Cl)cc1)CC1CCCO1 (configuration not stated)	KCNQ2 inh -9.9 | KCNQ2 inh conf inactive | KCNQ1 spec inactive | CHO Tl ctr inactive
CC(=O)CC1(O)C(=O)N(Cc2ccccc2)c2ccccc21 (configuration not stated)	none
Cc1ccc(C(=O)c2c(NC(=O)c3ccccc3C)sc(C)c2C)cc1	KCNQ2 inh -10.6 | KCNQ2 inh conf -27.5% | KCNQ1 spec inactive | CHO Tl ctr inactive | KCNQ2 patch conf inactive
CC1CCN(CC(=O)Nc2nc(-c3ccccc3)cs2)CC1	KCNQ2 inh -7.34 | KCNQ2 inh conf inactive | KCNQ1 spec inactive | CHO Tl ctr inactive
Cc1ccc(S(=O)(=O)NC2c3cccc4cccc(c34)C2Sc2nncn2C)cc1 (configuration not stated)	none
COc1ccc(-n2nc(C)c3c(=O)c4c([nH]c32)CCCC4)cc1	none
Cc1nc(SC(C(=O)c2ccccc2)c2ccccc2)nc2ccccc12 (configuration not stated)	none (no result: KCNQ2 enhance)
Cc1ccc(S(=O)(=O)CC(O)COc2ccc(F)cc2Cl)cc1 (configuration not stated)	none
CCOC(=O)c1cc(C(C)(C)C)oc1CN	none
O=C(CCNC(=O)C1CCN(S(=O)(=O)c2ccc(F)cc2)CC1)NCCc1ccc(Cl)cc1	none (no result: KCNQ2 enhance)
COc1ccc([N+](=O)[O-])c(S(=O)(=O)c2ccc(Cl)cc2)n1	KCNQ2 inh -9.9 | KCNQ2 inh conf -32% | KCNQ1 spec -28% | CHO Tl ctr -22% | KCNQ2 patch conf active
C=CCn1c(Cc2cccs2)nnc1SCC(=O)Nc1cc(OC)cc(OC)c1	none (no result: KCNQ2 enhance)
CC(C)Cc1nc(N2CCN(C(=O)c3ccco3)CC2)c(C#N)c2c1CCC2	none (no result: KCNQ2 enhance)
CCN(CC)C(=O)CSCc1cnn(-c2ccccc2)c1-n1cccc1	none (no result: KCNQ2 enhance)
Cc1noc(C)c1COC(=O)CCOc1ccccc1	none
C=CCn1c(SCC(C)=O)nc2scc(-c3ccc(C)o3)c2c1=O	none (no result: KCNQ2 enhance)
COc1ccc(C(=O)c2c(C)c3ccccc3n2CC(O)CNC(C)C)cc1 (configuration not stated)	none
COc1ccc(-n2c(COc3ccccc3)nnc2SCc2ccc(C#N)cc2)cc1	none
O=[N+]([O-])c1ccccc1S(=O)(=O)n1nnc2ccccc21	none (no result: KCNQ2 enhance)
C=CCC1(CC=C)CCCN1C(=O)C1CCC(=O)N(CCc2ccc(Cl)cc2)C1 (configuration not stated)	KCNQ2 inh -8.2 | KCNQ2 inh conf -29% | KCNQ1 spec inactive | CHO Tl ctr inactive | KCNQ2 patch conf active
CCOC(CCn1c(SCc2cccc([N+](=O)[O-])c2)nc2ccccc2c1=O)OCC	KCNQ2 inh -7.3 | KCNQ2 inh conf inactive | KCNQ1 spec inactive | CHO Tl ctr inactive
CCc1cc(/C(Cc2ccc3ccccc3n2)=N\O)c(O)cc1O	KCNQ2 inh -12 | KCNQ2 inh conf -35.0% | KCNQ1 spec -41.5% | CHO Tl ctr -27.0% | KCNQ2 patch conf active
CC(C)=CCc1cc2c(=O)c3c(O)c4c(cc3oc2c(O)c1O)OC(C)C4(C)C (configuration not stated)	KCNQ2 inh -8.55 | KCNQ2 inh conf inactive | KCNQ1 spec inactive | CHO Tl ctr inactive
CC(=O)c1cccc(NC(=O)Nc2ccc3c(c2)N(C)C(=O)CS3)c1	KCNQ2 inh -8.5 | KCNQ2 inh conf -44% | KCNQ1 spec -34% | CHO Tl ctr -29% | KCNQ2 patch conf inactive
COc1ccc([N+](=O)[O-])c(S(=O)(=O)c2ccccc2)n1	KCNQ2 inh -7.5 | KCNQ2 inh conf -28% | KCNQ1 spec inactive | CHO Tl ctr inactive | KCNQ2 patch conf active
C#CCNC(=O)C1=C[C@@H](C(C)(C)C)C[C@@H](OCc2ccc(CO)cc2)O1	none (no result: KCNQ2 enhance)
C/C(=N\NC(=O)c1ccc2c(c1)OCO2)c1ccc(NC(=O)CCCC(=O)O)cc1	none (no result: KCNQ2 enhance)
CS(=O)(=O)N1CCCC(C(=O)NCCCN2CCOCC2)C1 (configuration not stated)	none
Cc1ccc(C)c(-c2cc(C(=O)Nc3cccc(C(=O)O)c3)c3ccccc3n2)c1	none (no result: KCNQ2 enhance)
COc1ccc(OC)c(-c2csc(N(Cc3ccco3)C(=O)c3cccs3)n2)c1	none (no result: KCNQ2 enhance)
COc1ccccc1NC(=O)C1=C(C)NC(SCC(=O)c2ccccc2)=C(C#N)C1c1ccco1 (configuration not stated)	KCNQ2 inh -12.2 | KCNQ2 inh conf inactive | KCNQ1 spec inactive | CHO Tl ctr inactive
CN1CCN(c2cc(N3CCc4ccccc4C3)c(F)cc2[N+](=O)[O-])CC1	KCNQ2 inh -6.8 | KCNQ2 inh conf inactive | KCNQ1 spec inactive | CHO Tl ctr inactive
N=C(CC1CC(=O)NC(=O)C1)C1=C(O)CCCC1=O	none (no result: KCNQ2 enhance)
CCOC(=O)c1c(-c2cccs2)csc1NC(C)=O	none (no result: KCNQ2 enhance)
N#C/C(=C/c1ccc(N2CCCCCC2)o1)c1ccc(Cl)cc1	KCNQ2 inh -8.38 | KCNQ2 inh conf -31.0% | KCNQ1 spec -28.0% | CHO Tl ctr -22.5% | KCNQ2 patch conf inactive
N#CC(c1cccc(C(F)(F)F)c1)(c1ncc(C(F)(F)F)cc1Cl)N1CCOCC1 (configuration not stated)	none (no result: KCNQ2 enhance)
COC(=O)C(C)Sc1snnc1-c1ccccc1 (configuration not stated)	none (no result: KCNQ2 enhance)
CCCSc1ccc([C@@H]2[C@H]3C(=O)N(CC)C(=O)[C@H]3[C@]3(C(=O)OC)CCCCN23)cc1	none (no result: KCNQ2 enhance)
COc1cc(NS(=O)(=O)c2ccc(NC(=S)Nc3ccccc3)cc2)nc(OC)n1	none (no result: KCNQ2 enhance)
CC1Cc2ccccc2N1C(=O)CSc1nccc(=O)[nH]1 (configuration not stated)	none
O=C(Nc1ccccc1F)Nc1cc(S(=O)(=O)N2CCOCC2)ccc1N1CCCC1	none
Cc1ccc(C(=O)Nc2cccc(C(F)(F)F)c2)cc1NC(=O)c1csc(-c2ccncc2)n1	none (no result: KCNQ2 enhance)
Nc1nc(SCC(=O)O)[nH]c(=O)c1NC(=O)c1ccco1	none
CCN(CC)CC(=O)Nc1sc(C)c(C)c1C(=O)c1ccc(C)cc1	KCNQ2 inh -6.61 | KCNQ2 inh conf inactive | KCNQ1 spec inactive | CHO Tl ctr inactive
CCOC(=O)CSC1=C(C#N)C(c2ccc3c(c2)OCO3)CC(=O)N1 (configuration not stated)	none
CC1CCN(C(C(=O)Nc2ccc3c(c2)OCO3)c2ccccc2)CC1 (configuration not stated)	KCNQ2 inh -6.99 | KCNQ2 inh conf inactive | KCNQ1 spec inactive | CHO Tl ctr inactive
CCOc1ccc(N2CC(C(=O)N3CCCCCC3)CC2=O)cc1 (configuration not stated)	none (no result: KCNQ2 enhance)
O=C(OCc1nnc(-c2ccccc2)o1)c1ccc(-n2cnnn2)cc1	none
Cc1sc(NC(=O)CSc2nc(N)n(CC(=O)c3ccccc3)n2)c(C#N)c1C	none
CC(C)(C)n1nnnc1C(c1ccc(F)cc1)N(Cc1ccc(F)cc1)Cc1ccco1 (configuration not stated)	KCNQ2 inh -11 | KCNQ2 inh conf -30% | KCNQ1 spec inactive | CHO Tl ctr inactive | KCNQ2 patch conf inactive
O=c1[nH]cnc2c1sc1nc(-c3ccccc3)c3c(c12)CCCC3	none
C=CCn1c(C)nnc1SCC(=O)Nc1oc(C)c2c(C)n[nH]c(=O)c12	none (no result: KCNQ2 enhance)
